Data from PubChem BioAssay (EPA / NIEHS).
Records with an inconclusive call do not appear. The source made the active and inactive calls. Rule for the calls: active = hit-call score of the fitted dose curve at least 0.9, where 1 is the maximum; inconclusive = response in the unintended direction; inactive = score below 0.9.

Experiment: ACEA_ER_AUC_viability: ACEA Biosciences xCELLigence Real-Time Cell Analysis on Estrogen Receptor Agonism for Viability (AID 2283782);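 note: continuous compound exposure with impedance area under curve over 80 h; hit means loss of impedance signal meaning reduced cell growth or viability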
How it was run: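 T47D cells preconditioned in phenol red-free RPMI with charcoal-stripped FBS, then dosed with 8-point 1:4 series from 100 uM (up to 0.5% DMSO). Impedance monitored up to ~80 h; area-under-curve loss versus DMSO taken as viability.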

| SMILES | AC50 | outcome |
| --- | --- | --- |
| CN(C)C(=S)SC(=S)N(C)C | 90.3 µM (active) |  |
| COCCOCCOCCO |  | inactive |
| C=C(C)CNCC | 25.7 µM (active) |  |
| COC(C)(C)CC(C)=O |  | inactive |
| NC(=S)NNC(N)=S |  | inactive |
| COC(C)(C)CCCC(C)CC=O (configuration not stated) | 50 µM (active) |  |
| CCc1ccc(O)c(OC)c1 |  | inactive |
| c1ccc(CN(Cc2ccccc2)Cc2ccccc2)cc1 | 89 µM (active) |  |
| CCCCCc1ccco1 | 35 µM (active) |  |
| CC(C)OCCO |  | inactive |
| CSCCC=O | 85.8 µM (active) |  |
| Cc1ccc(N)c(S(=O)(=O)O)c1 |  | inactive |
| O=C1c2ccccc2C(=O)c2c(O)ccc(O)c21 |  | inactive |
| CCCC(=O)OCCc1ccccc1 | 25.7 µM (active) |  |
| CC(C)=CCCC(C)CCOC=O (configuration not stated) | 50 µM (active) |  |
| CCC(C)=O |  | inactive |
| O=C1CCCC=CCCCCCCCCCC1 | 84.1 µM (active) |  |
| Brc1ccc(Br)c(Br)c1 | 34.9 µM (active) |  |
| C=CC(C)(O)CCC=C(C)C (configuration not stated) |  | inactive |

| SMILES | AC50 | outcome |
| --- | --- | --- |
| CCCCCCOC(=O)CCC |  | inactive |
| CC1(C)CCC[C@]2(C)[C@H]3CCO[C@]3(C)CC[C@@H]12 | 76.2 µM (active) |  |
| COC(=O)c1cccnc1 |  | inactive |
| COC(=O)c1ccc(OC)cc1 |  | inactive |
| CC(=O)C(C)O (configuration not stated) |  | inactive |
| CC=Cc1ccc(OCC)c(O)c1 |  | inactive |
| CCOc1ccc(NC(=O)CC(C)=O)cc1 |  | inactive |
| CC(=O)NCCO |  | inactive |
| Cc1ncc[nH]1 |  | inactive |
| O=CN1CCOCC1 |  | inactive |
| C=CC(=C)CCCC(C)(C)OC(C)=O |  | inactive |
| C=C(C)C(=O)OCCOC1CC2CC1C1C=CCC21 (configuration not stated) | 48.6 µM (active) |  |
| CCOC(=O)CN |  | inactive |
| CC(=O)OCCCc1ccccc1 |  | inactive |
| CC1(C)COCN1 | 32.1 µM (active) |  |
| CC1C2CC(CC2C2CCCC(O)C2)C1(C)C (configuration not stated) | 84.8 µM (active) |  |
| CCOC(=O)CCc1ccccc1 |  | inactive |
| CCCCN(CCCC)C(=O)N(CCCC)CCCC | 80.4 µM (active) |  |
